Measurements reported in ChEMBL document CHEMBL1961873, “Compounds: GSK PKIS; Assays: Nanosyn kinase panel” (2012).

What follows are compounds tested against Platelet-derived growth factor receptor alpha (Homo sapiens) (UniProt P16234). Conditions: at 1 µM.
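Note: values are mean percent inhibition of PDGFRA.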

Platelet-derived growth factor receptor alpha (Homo sapiens), sequence (P16234 whole entry): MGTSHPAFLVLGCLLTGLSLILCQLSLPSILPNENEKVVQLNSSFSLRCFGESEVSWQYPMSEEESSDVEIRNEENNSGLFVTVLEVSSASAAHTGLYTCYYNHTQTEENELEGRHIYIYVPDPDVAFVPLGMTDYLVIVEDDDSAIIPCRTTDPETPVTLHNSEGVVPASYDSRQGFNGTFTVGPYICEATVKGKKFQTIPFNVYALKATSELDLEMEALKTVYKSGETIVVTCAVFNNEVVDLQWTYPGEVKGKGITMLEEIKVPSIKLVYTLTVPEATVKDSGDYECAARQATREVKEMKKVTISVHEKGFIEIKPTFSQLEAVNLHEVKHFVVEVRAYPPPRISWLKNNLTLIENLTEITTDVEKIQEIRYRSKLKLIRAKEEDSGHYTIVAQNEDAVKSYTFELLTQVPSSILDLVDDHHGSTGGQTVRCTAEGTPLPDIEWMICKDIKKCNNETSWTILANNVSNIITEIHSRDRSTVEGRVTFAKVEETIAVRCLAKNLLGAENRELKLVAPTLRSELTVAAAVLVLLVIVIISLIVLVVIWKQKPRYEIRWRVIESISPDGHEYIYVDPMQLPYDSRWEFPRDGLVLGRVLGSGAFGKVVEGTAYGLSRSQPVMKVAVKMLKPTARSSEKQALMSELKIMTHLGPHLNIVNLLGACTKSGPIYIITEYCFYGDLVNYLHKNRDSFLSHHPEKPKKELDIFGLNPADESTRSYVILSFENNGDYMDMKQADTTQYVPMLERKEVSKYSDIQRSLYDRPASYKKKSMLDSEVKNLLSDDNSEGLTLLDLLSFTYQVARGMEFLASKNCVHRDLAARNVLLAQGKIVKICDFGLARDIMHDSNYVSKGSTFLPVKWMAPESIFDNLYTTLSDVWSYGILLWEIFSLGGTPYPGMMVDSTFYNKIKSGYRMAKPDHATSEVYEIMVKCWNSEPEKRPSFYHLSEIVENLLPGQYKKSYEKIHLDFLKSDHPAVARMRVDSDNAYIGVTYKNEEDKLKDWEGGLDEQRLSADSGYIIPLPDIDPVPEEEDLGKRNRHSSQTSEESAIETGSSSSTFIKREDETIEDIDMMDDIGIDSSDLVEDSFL

SMILES	inhibition [%]
CCC(=O)Nc1ccc(C)c(-c2ccc(C(=O)NCC3CC3)cc2)c1	11.6
CN(C)CCOc1ccc(-c2cc(-c3ccc4c(c3)CCC4=NO)c(-c3ccncc3)o2)cc1	9.14
c1ccc(-c2n[nH]cc2-c2ccnc(-c3ccc(OCCN4CCOCC4)cc3)c2)nc1	58.7
COc1cccc(/C=N/Nc2ncnc3c2cnn3-c2cccc(OC)c2)c1	14.9
NCc1ccc(-n2c(-c3nonc3N)nc3cnccc32)cc1	18
Cc1ccc(C(=O)NC2CCC2)cc1-c1ccc(C(=O)NCC2CC2)cc1	4.53
COc1cc(Nc2ncc3c(C)nc(-c4cccc(Oc5ccccc5)c4)n3n2)cc(OC)c1OC	10.5
Fc1ccc(-c2ncn(C3CCNCC3)c2-c2ccnc(Oc3ccc(F)c(F)c3)n2)cc1	14.7
COC(=O)Nc1nc2ccc(Sc3ccc(NC(=O)Nc4cc(C(F)(F)F)ccc4F)cc3)cc2[nH]1	57.6
NC(=O)c1cc(-c2ccc(F)cc2)cc(-c2ccncc2)c1N	7.4
CN(C)CCCNc1nccc(-c2c(-c3ccc(F)cc3)nn3cc(C(F)(F)F)ccc23)n1	18.6
CCc1nccc2c1nc(-c1nonc1N)n2CC	11.5
COc1ccc(-c2ccc3c(NC(=O)C4CC4)n[nH]c3n2)cc1	12.2
O=C1Nc2ccc(I)cc2C1=Cc1cc(Br)c(O)c(Br)c1	9.37
O=C(Nc1n[nH]c2nc(-c3ccc(O)cc3)c(Br)cc12)C1CC1	67.1
CS(=O)(=O)CCNCc1cc(-c2cc3c(Nc4ccc(OCc5cccc(F)c5)c(Cl)c4)ncnc3s2)cs1	13.6
Cc1nnc(-c2ccc(C)c(-c3ccc(C(=O)NCc4ccc(Cl)cc4)cc3)c2)o1	8.84

SMILES	inhibition [%]
Cc1ccc(C(=O)NC(C)C)cc1-c1ccc(C(=O)NCC2CC2)cc1	2.31
O=C(Nc1ccc(Oc2ccc3[nH]c(NC(=O)c4ccccc4)nc3c2)cc1)Nc1cc(C(F)(F)F)ccc1F	78.4
COc1cc(C)c(N(C)C(=O)CN(C)C)cc1Nc1nc(Nc2cccc(F)c2C(N)=O)c2cc[nH]c2n1	7.22
CN(C)c1ccc2c(c1)/C(=C/Nc1ccc(S(N)(=O)=O)cc1)C(=O)N2	66.9
c1ccc(Oc2ccc(Nc3ncc(-c4ccccc4)o3)cc2)cc1	11.5
COc1cccc(-n2cnc3c(N/N=C/c4ccncc4)ncnc32)c1	53.6
Fc1ccc(-c2ncn(C3CCNCC3)c2-c2ccnc(Oc3ccc(Oc4ccccc4)cc3)n2)cc1	9.58
O=C(NCC1CC1)c1ccc(-c2cccc(C(=O)NC3CC3)c2)cc1	6.92
N#Cc1ccc(Oc2nccc(-c3c(-c4ccc(F)cc4)ncn3C3CCNCC3)n2)cc1	10.1
COc1ccc2cc(-c3c(-c4ccncc4)nc(-c4ccc(S(C)(=O)=O)cc4C)n3C)ccc2c1	23.6
C/C(Nc1ccc(S(N)(=O)=O)cc1)=C1/C(=O)Nc2ccccc21	53.2
Fc1ccc(-c2c(-c3ccncc3)nc3n2CCS3)cc1	11.9
C#Cc1cccc(Nc2ncnc3ccc(OCCCCNCCS(C)(=O)=O)cc23)c1	30.4
COc1ccc2ncn(-c3cc(O[C@H](C)c4ccccc4Cl)c(C(N)=O)s3)c2c1	23.1
Fc1ccc(-c2nc3n(c2-c2ccncc2)CCS3)cc1	11.1
CCS(=O)(=O)c1ccc(OC)c(Nc2ncc(-c3cccc(-c4ccccc4F)c3)o2)c1	49.7
Nc1nccc(-c2c(-c3ccc(F)cc3)ncn2C2CCC(O)CC2)n1 (centres undefined)	21.6
